Measured values published in PubChem BioAssay AID588329 (National Center for Advancing Translational Sciences (NCATS), 2011).
Records with an inconclusive call do not appear. The source made the active and inactive calls. Calls come from the whole dose curve; as a rule, active = well fitted inhibition curve with a large enough effect; inconclusive = small, poorly fitted or top-dose-only effect; inactive = flat fitted curve, though single readings scatter.

test system: Trypanosoma brucei 6-phosphofructokinase (PFK); assay: Confirmatory Assay to Find Inhibitors of T. brucei phosphofructokinase: ATP-depletion Assay; conditions: recombinant T. brucei PFK, Kinase-Glo ATP depletion luminescence; series mostly up to 57.5 µM
Description: Various species of the protozoan family Trypanosomatidae are responsible for a range of serious human diseases in tropical and subtropical areas of the world. […] Many of the disorders caused by trypanosomatids are fatal if left untreated, but most currently used drugs are inefficient and toxic. […] Oxidative metabolism involving the mitochondrial tricarboxylic acid cycle and oxidative phosphorylation are repressed in these parasites, and recent RNA interference (RNAi) experiments have shown that even partial depletion of certain individual glycolytic enzymes can lead to the death of cultured parasites. One such glycolytic enzyme, phosphofructokinase (PFK), catalyzes the formation of fructose-1,6-bisphosphate (F1,6BP) and ADP from fructose-6-phosphate (F6P) and ATP, and in many metabolic circumstances makes an important contribution to the control of flux through the glycolytic pathway. As a specific glycolytic target, PFK is particularly attractive as it catalyzes the first irreversible step in glycolysis, and structural and kinetic studies have shown very substantial and essential differences from corresponding host enzymes, allowing for the discovery of parasite-selective inhibitors. NIH Chemical Genomics Center [NCGC] NIH Molecular Libraries Probe Centers Network [MLPCN] MLPCN Grant: MH092153-01 Assay Submitter (PI): Malcom Walkinshaw, University of Edinburgh
Substrate buffer was dispensed into white, solid 1536-well plates at 3ul/well in 0.1M triethanolamine (TEA) buffer, pH 8.0, containing final concentrations of 5 mM MgCl2, 0.01% Tween20, 0.5 mM fructose-6-phosphate (F6P) and 0.1mM ATP. Then, 23nl of compounds or DMSO were delivered to each well using a pin tool. One ul T. brucei PFK (0.1M TEA, 0.01% Tween20, 0.1% bovine serum albumin (BSA) and 1.25nM PFK, final concentrations) was then dispensed, and plates were incubated at room temperature for 45 min. The luminescent detection reagent, Kinase-Glo Plus (Promega), was then added at 2ul/well and incubated for ten minutes at room temperature. The plates were measured on a ViewLux plate reader for luminescent signal using a clear filter with a one second exposure. The %Activity was determined from the corrected luminescence values. As no specific T. brucei PFK inhibitors have been identified in the literature, 1x (1.25nM) and 0x PFK enzyme controls (untreated) were included to normalize %Activity of identified inhibitors; 0x enzyme values corresponded to 100%Activity (full inhibition), while 1x PFK enzyme values were used to normalize 0% activity (no inhibition). The Kinase-Glo Plus protocol varies from the primary screen in that it measures ATP, rather than ADP, concentration, and thus provides a measure of substrate depletion, rather than of product formation. Concentration-response curves were fitted to the signals arising from the resulting luminescence. The concentration-effect curves were then classified based on curve quality (r2), response magnitude and degree of measured activity, and compounds were subsequently categorized based on their curve class. […] Keywords: T. brucei, phosphofructokinase, PFK, glycolysis, luminescence, MLSMR, MLPCN, NIH Roadmap, qHTS, NCGC

SMILES | Potency
Cc1cc(NS(=O)(=O)c2ccc(NCCc3ccc(Cl)c(Cl)c3)cc2)no1 | 11600 nM (active)
O=C(Cc1ccc(Cl)c(Cl)c1)Nc1ccc(S(=O)(=O)Nc2ccc(C(=O)O)cc2)cc1 | 326 nM (active)
Cc1cc(NS(=O)(=O)c2ccc(NC(=O)Cc3ccc(Cl)c(F)c3)cc2)no1 | 730 nM (active)
Cc1cc(NS(=O)(=O)c2ccc(N(C)C(=O)Cc3ccc(Cl)c(Cl)c3)cc2)no1 | 1030 nM (active)
O=C(Cc1ccc(Cl)c(Cl)c1)Nc1ccc(S(=O)(=O)Nc2ccon2)cc1 | 231 nM (active)
Cc1cc(N[S+](=O)([O-])c2ccc(NC(=O)Cc3ccc(Cl)nc3)cc2)no1 | 18300 nM (active)
O=C(Cc1ccc(Cl)c(Cl)c1)Nc1ccc(S(=O)(=O)Nc2ccccc2)cc1 | 10300 nM (active)
Cc1cc(NS(=O)(=O)c2ccc(NC(=O)CCc3ccc(Cl)c(Cl)c3)cc2)no1 | 16300 nM (active)
Cc1cc(NS(=O)(=O)c2ccc(C(=O)NCc3ccc(Cl)c(Cl)c3)cc2)no1 | 2310 nM (active)
COc1ccc(CC(=O)Nc2ccc(S(=O)(=O)Nc3cc(C)on3)cc2)cc1OC | inactive
Cc1cc(NS(=O)(=O)Cc2ccc(NC(=O)Cc3ccc(Cl)c(Cl)c3)cc2)no1 | 2910 nM (active)
Cc1cc(NS(=O)(=O)c2ccc(NC(=O)Cc3ccc(Cl)cc3)cc2)no1 | 2590 nM (active)
Cc1cc(NS(=O)(=O)c2ccc(NC(=O)Cc3ccc(Cl)cc3Cl)cc2)no1 | 4610 nM (active)
CN(C)c1cccc(NS(=O)(=O)c2ccc(NC(=O)Cc3ccc(Cl)c(Cl)c3)cc2)c1 | 16300 nM (active)
O=C(Cc1ccc(Cl)c(Cl)c1)Nc1ccc(S(=O)(=O)Nc2cccc(C(=O)O)c2)cc1 | 651 nM (active)
Cc1cc(NS(=O)(=O)c2ccc(NC(=O)Cc3ccc(Cl)c(Cl)c3)cc2)n(C)n1 | 1030 nM (active)

SMILES | Potency
O=C(Cc1ccc(Cl)c(Cl)c1)Nc1ccc(S(=O)(=O)Nc2cccc(O)c2)cc1 | 2060 nM (active)
Cc1cc(NS(=O)(=O)c2ccc(NC(=O)Cc3ccc(Cl)c(Cl)c3)cc2)on1 | 366 nM (active)
Cc1cc(NS(=O)(=O)c2ccc(NC(=O)Cc3ccc(Cl)c(Cl)c3)cc2)no1 | 410 nM (active)
Cc1cc(NC(=O)c2ccc(NC(=O)Cc3ccc(Cl)c(Cl)c3)cc2)no1 | inactive
O=C(Cc1ccc(Cl)c(Cl)c1)Nc1ccc(S(=O)(=O)Nc2cncnc2)cc1 | 651 nM (active)
Cc1cc(N[S+](=O)([O-])c2ccc3cc(NC(=O)Cc4ccc(Cl)c(Cl)c4)ccc3c2)no1 | 5170 nM (active)
Cc1cc(NS(=O)(=O)c2ccc(NC(=O)Cc3ccc(Cl)c(C(F)(F)F)c3)cc2)no1 | 651 nM (active)
Cc1cc(NS(=O)(=O)c2ccc(NC(=O)Cc3ccc(C)c(F)c3)cc2)no1 | 5170 nM (active)
Cc1cc(NS(=O)(=O)c2ccc(NC(=O)Cc3ccc(C)c(C)c3)cc2)no1 | 16300 nM (active)
Cc1cc(NS(=O)(=O)c2ccc(NC(=O)Cc3cccc(Cl)c3)cc2)no1 | 5170 nM (active)
Cc1cc(N(C)S(=O)(=O)c2ccc(NC(=O)Cc3ccc(Cl)c(Cl)c3)cc2)no1 | 2590 nM (active)
Cc1cc(NS(=O)(=O)c2ccc(NC(=O)Cc3ccc4ccccc4c3)cc2)no1 | 5170 nM (active)
O=C(Cc1ccc(Cl)c(Cl)c1)Nc1ccc(S(=O)(=O)O)cc1 | 580 nM (active)
Cc1cc(NS(=O)(=O)c2cccc(NC(=O)Cc3ccc(Cl)c(Cl)c3)c2)no1 | 16300 nM (active)
O=C(Cc1ccc(Cl)c(Cl)c1)Nc1ccc(S(=O)(=O)Nc2ccn[nH]2)cc1 | 326 nM (active)
